RORgamma inh: qHTS for inhibitors of ROR gamma transcriptional activity; Nuclear receptor ROR-gamma (Mus musculus), P51450; Drosophila S2 Gal4-RORgamma UAS-luciferase reporter, 20 h; Potency, µM (highest dose often 53.6 µM), without a hit: at the highest dose activity change, negative = inhibition, actives largely listed as inhibitors; 5.4% of 310,000 active; note: potency is the fitted concentration of half-maximal effect; nearly all actives have a fitted effect of over 60% in size
Target sequence (P51450 whole entry, looked up, the tested form may be a part): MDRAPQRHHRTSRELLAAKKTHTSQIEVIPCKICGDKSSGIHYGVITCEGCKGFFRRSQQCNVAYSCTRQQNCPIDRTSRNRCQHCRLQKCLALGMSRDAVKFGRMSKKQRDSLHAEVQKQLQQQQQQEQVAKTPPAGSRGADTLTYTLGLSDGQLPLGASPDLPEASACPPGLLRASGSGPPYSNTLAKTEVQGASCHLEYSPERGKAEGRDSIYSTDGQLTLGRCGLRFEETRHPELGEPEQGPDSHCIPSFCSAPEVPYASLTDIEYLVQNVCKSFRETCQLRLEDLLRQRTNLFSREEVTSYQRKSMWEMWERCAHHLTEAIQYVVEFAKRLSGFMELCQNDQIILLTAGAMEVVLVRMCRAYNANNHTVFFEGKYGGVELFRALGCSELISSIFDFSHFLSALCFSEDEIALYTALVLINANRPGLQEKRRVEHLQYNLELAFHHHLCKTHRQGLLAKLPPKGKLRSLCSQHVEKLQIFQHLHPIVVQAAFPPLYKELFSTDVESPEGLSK
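Luciferase reporter read in Schneider cells carrying Gal4-RORγ (mouse) and UAS-Photinus luciferase; cells given compound 1 h before 700 uM copper sulfate induction, then incubated 20 h at ambient temperature.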
IL-1B inflam inh: qHTS for Inhibitors of Inflammasome Signaling: IL-1-beta AlphaLISA Primary Screen; THP-1 LPS/ATP IL-1B secretion, AlphaLISA, 16 h; stronger effect = lower value; activity change, % at 57.5 µM; 4.7% of 360,000 active; AID 743279, 2014; in the data active = activity change below about -50%; inconclusive = mostly about -30% to -49%
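THP-1 cells pretreated 1 hr with compounds (up to 57.5 uM final), then stimulated with LPS (250 ng/mL final) plus ATP (1.25 mM final); secreted IL-1B measured by AlphaLISA after 16 hr, decreased signal indicating inhibition.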
DT40 TDP1 CPT: qHTS for Inhibitors of human tyrosyl-DNA phosphodiesterase 1 (TDP1): qHTS in cells in presence of CPT; chicken DT40 Tdp1-/-;hTDP1 cells + 20 nM CPT, ATP luminescence, 48 h; Potency, µM (top dose mostly 46.2 µM), without a hit: at the top dose activity change, negative = growth inhibition, most hits filed as inhibitors; 12% of 420,000 active; AID 686979, 2013; note: potency is the fitted concentration of half-maximal effect; nearly all actives have a fitted effect of over 55% in size
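Chicken DT40 Tdp1-/- cells complemented with human TDP1, 400 cells/well, exposed to compounds plus 20 nM camptothecin for at least 48 h at 37 C; viability read as ATP content by CellTiter-Glo luminescence.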
LDHA block: qHTS assay for inhibitors of human lactate dehydrogenase. 0.15% of 480,000 active. L-lactate dehydrogenase A chain (Homo sapiens), P00338. purified LDHA, NADH/diaphorase-resazurin fluorescence; stronger effect = lower value. activity change, % (values are at about 110 or 230 µM). AID 1347041, 2019; in the data active = activity change below about -30%; inconclusive = mostly about -25% to -30%;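 note: plate controls were DMSO wells for no effect and wells without enzyme for full effect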
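Remaining NADH was detected by diaphorase (0.133 mg/mL) converting 37 µM resazurin to fluorescent resorufin, read at 0 and 20 minutes. The preceding 5-minute room-temperature reaction used 2 nM LDHA, 0.2 mM sodium pyruvate and 0.06 mM NADH at pH 7.4.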
VP16 counter: VP16 counterscreen qHTS for inhibitors of ROR gamma transcriptional activity | Drosophila S2 Gal4-VP16 UAS-luciferase, luminescence, 20 h | Potency, µM (doses to about 53.6 µM), for inactives: top-dose activity, negative = inhibition, hits mostly inhibitors | 3.5% of 310,000 active;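 note: Gal4-VP16 expression switched on by copper sulfate through the metallothionein promoter; potency is the fitted concentration of half-maximal effect; nearly all actives have a fitted effect of over 50% in size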
DT40 TDP1 no CPT: qHTS for Inhibitors of human tyrosyl-DNA phosphodiesterase 1 (TDP1): qHTS in cells in absence of CPT | DT40 Tdp1-/- hTDP1 cells, no CPT, ATP luminescence, 48 h | Potency, µM (top dose mostly 46.2 µM), for the others: at the highest dose activity change, negative = growth inhibition, usual class: inhibitors | 15% of 420,000 active | AID 686978, 2013; note: potency is the fitted concentration of half-maximal effect; nearly all actives have a fitted effect of over 55% in size
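Growth kinetics read by CellTiter-Glo luminescence after ≥48 hr at 37 °C. Cells: DT40 Tdp1-/- stably carrying human TDP1, 400 per well, compound exposure in the absence of CPT (DMSO vehicle).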
Numbers without * were called inactive; i = inactive; u = inconclusive; x = no result given; [ ] = dose if it differs, or a comment. In the library only some 18% were active in any assay of this set; here they are far more common. Unless noted, calls come from the whole dose curve; as a rule, active = well fitted curve in the direction sought with a large enough effect; inconclusive = small, poorly fitted or top-dose-only effect, or another doubt; inactive = no such curve, though single readings can be large; an effect the other way counts as inactive or inconclusive. Unless noted, % is set by controls: 0 for no effect and ±100 for the full control effect.

SMILES	RORgamma inh	IL-1B inflam inh	DT40 TDP1 CPT	LDHA block	VP16 counter	DT40 TDP1 no CPT
COCCNc1nc(NCc2cnc(C)cn2)c2sccc2n1	x	0.0	-19.4%	-6.0	x	-19.5%
Cc1nn(-c2ccccc2)c(C)c1C(=O)OC(C)C(=O)NC1CCCCC1C (stereo unspecified)	x	22.8	13µM*	-2.9	x	20.6µM*
Oc1ccc(/C=C/c2ccccc2)c2cccnc12	x	x	x	25.5	x	x
O=S(=O)(c1cccs1)N1CCN(c2ccc(Cl)cc2)CC1	18.6%	-11.1	6.3%	-2.0	-13.9%	-23.2%
Cc1ccc(O)c(NC(=O)c2cc(-c3cccs3)on2)c1	-6.4%	-66.8*	2.7%	-6.0	u	-25.2%
COc1ccc(CC(=O)N/N=C/c2c(C)n(C)c3ccccc23)cc1OC	-17.3%	32.7	9.2µM*	-2.2	-5.7%	9.2µM*
O=C(N/N=C\c1cccnc1)c1ccc(Br)s1	24.4%	i	u	-2.3	-1.4%	-28.0%
COc1cccc(-c2cnc3c(NC=O)cc(-c4ccncc4)cn23)c1	x	67.5	18.4µM*	4.5	x	4.61µM*
CCOC(=O)c1ccc(NC(=O)c2nc(SC(C)C)ncc2Cl)cc1	x	x	16.4µM*	3.2	x	16.4µM*
Cc1ccc(NC2=C(CC(=O)O)C(c3ccccc3)N(c3ccc(C)cc3)C2=O)cc1 (stereo unspecified)	16.5%	26.4	16.4µM*	-2.3	7.5%	u
O=C(O)CCc1ccc(S(=O)(=O)NCc2ccco2)cc1	x	x	x	4.9	x	x
COC(=O)[C@@]1(Sc2ccc(C)cc2)CC(=O)N(c2ccc3c(ccn3C)c2)[C@@H]1c1ccccc1	x	38.4	u	2.5	x	u
C=CCNC(=O)/C(C#N)=C/c1ccccc1OCc1ccc(C(=O)OC)cc1	u	-3.1	2.91µM*	-11.3	-8.6%	7.31µM*
Cc1c(Cl)cccc1NC(=O)c1ccc2nc(C(C)C)oc2c1	x	x	u	-19.1	x	11.6µM*
OC(CN1CCN(c2ncc(C(F)(F)F)cc2Cl)CC1)c1ccccc1 (stereo unspecified)	-17.1%	4.3	u	-1.0	-11.1%	u
CN1CCN(c2ccc([N+](=O)[O-])cc2C(=O)c2ccccc2)CC1	-2.0%	11.6	u	-6.1	-27.8%	u
CCOC(=O)c1[nH]c(C)c(/C(Br)=C/Br)c1C	x	x	x	9.5	x	x
CC(C)c1ccc(NC(=O)C(=O)C2C(=O)Nc3ccccc32)cc1 (stereo unspecified)	-17.4%	21.4	20.6µM*	-5.1	0.5%	14.6µM*
CCSc1nc2sc3c(c2c(=O)n1-c1ccc(C)cc1)CCCC3	x	x	u	-7.6	x	8.2µM*
Cc1ccc2c(CN3CCN(Cc4ccccc4)CC3)cc(=O)oc2c1C	1.9%	-74.5*	u	0.0	-4.6%	18.4µM*
COC(=O)c1ccc(C2C=C(c3ccc(Cl)cc3)Nc3nc4ccccc4n32)cc1 (stereo unspecified)	x	x	9.2µM*	2.2	x	8.2µM*
COC1=C(Nc2ccc(OC)cc2)C(=O)C(OC)=C(Nc2ccc(OC)cc2)C1=O	x	-14.5	6.1%	8.2	x	-12.3%
CCOc1ccc(C(=O)NCCc2csc(-c3ccc(C(F)(F)F)cc3)n2)cc1OCC	x	x	u	-9.2	x	14.6µM*
Oc1ccc(/C=N/N2CCCCC2)c(O)c1O	6.1%	-2.7	5.8µM*	37.9	6.9%	10.3µM*
CCOC(=O)N(C)CC(=O)NC1CCCC1	x	x	x	11.9	x	x
SMILES	RORgamma inh	IL-1B inflam inh	DT40 TDP1 CPT	LDHA block	VP16 counter	DT40 TDP1 no CPT
Fc1cnc(Cl)nc1N1CCN(c2ccccc2)CC1	-1.6%	30.3	43.0%	2.4	-6.7%	-17.5%
CCOc1ccccc1CC1C(=O)Nc2ccc(Br)cc21 (stereo unspecified)	x	x	u	-3.2	x	u
C[C@@]12C(=O)N(Cc3ccc(F)cc3)CC(=O)N1[C@H]1c3cc(Cl)ccc3OC[C@@H]1[C@@H]2c1ccccc1	x	u	23.1µM*	-2.0	x	18.4µM*
Cc1ccc(NC(=O)c2cnccn2)cc1S(=O)(=O)N1CCCCCC1	x	14.3	u	0.7	x	23.1µM*
O=C(Nc1cccc(S(=O)(=O)N2CCCCCC2)c1)c1ccc(Cl)nc1	x	u	18.4µM*	-2.1	x	14.6µM*
CN1CCCc2ccccc21	x	x	-1.5%	u	x	-13.6%
Cn1c(SCC(=O)N2c3ccccc3Sc3ccccc32)nc2ccccc21	-44.3%	u	u	-4.4	u	u
CCN(CC)S(=O)(=O)c1ccc(-c2nc(C#N)c(N(C)Cc3ccccc3)o2)cc1	x	x	x	6.0	x	x
Cc1ccc(C2Nc3ccc4ccccc4c3C3=C2C(=O)CC(C)(C)C3)o1 (stereo unspecified)	20.7%	-52.0*	u	6.4	5.3%	u
O=C(Cc1cccs1)N/N=C/c1ccccc1	22.6%	6.5	-8.1%	-0.8	-7.0%	-8.9%
Cc1ccc(C2CC(=O)C3=C(C2)OC(N)=C(C#N)C3c2ccccc2Cl)cc1 (stereo unspecified)	x	x	x	-16.3	x	x
CCc1ccc(CCC(=O)Nc2cccnc2)cc1	x	x	x	7.4	x	x
COc1ccc2oc(C(=O)OC(C)C#N)c(C)c2c1 (stereo unspecified)	x	x	x	2.0	x	x
CS(=O)(=O)N1CCCC(C(=O)NCCc2ccc(F)cc2)C1 (stereo unspecified)	x	x	x	4.2	x	x

Screening data as filed in PubChem BioAssay.
